Laboratory results published in PubChem BioAssay AID1159580 (chemical genetic matrix, 2015).
Several values for one entry are separate records, joined by “and”; a condition that tells them apart may be missing. Equal entries are not always repeated. The whole screen tested about 5,500 compounds, of which about 2,000 (36%) were called active. Roughly 18% stayed inconclusive and do not appear here. No stated cut-off is given here; in the data, active means normalized growth mostly below about 0.91 (no sharp cut-off); inconclusive means no clear call, values can overlap the other calls; inactive means mostly above about 0.92. The list shows a part of the results.

Assay: chemical genetic growth profiling, strain panel (AID 1159580);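 further: tested at 20 µM; growth read once vehicle control cultures reached saturation at 30 °C; 1 = growth at the plate median or of vehicle wells; lower values mean less growth of the strain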
Conditions: S. cerevisiae deletion strains, growth OD

Measured: normalized growth

CN1CCN(CCC=C2c3ccccc3Sc3ccc(S(=O)(=O)N(C)C)cc32)CC1
inactive: locus YAL013W, strain DEP1, hits give low values 1.01 | locus YAL021C, strain ccr4, hits give low values 0.987 | locus YAL030W, strain snc1, hits give low values 0.991 | locus YBL061C, strain skt5, hits give low values 0.973 | locus YBR009C, strain hhf1, hits give low values 0.931 | locus YBR021W, strain FUR4, hits give low values 0.978 | locus YBR023C, strain chs3, hits give low values 0.919 | locus YBR171W, strain sec66, hits give low values 1.01 | locus YBR229C, strain ROT2, hits give low values 1.01 | locus YBR231C, strain swc5, hits give low values 0.945 | locus YBR279W, strain paf1, hits give low values 0.964 | locus YCL011C, strain gbp2, hits give low values 1.01 | locus YCL016C, strain dcc1, hits give low values 0.971 | locus YCL029C, strain bik1, hits give low values 0.978 | locus YCL061C, strain MRC1, hits give low values 0.953 | locus YCL069W, strain vba3, hits give low values 0.971 | locus YCR088W, strain abp1, hits give low values 1.01 | locus YDL005C, strain med2, hits give low values 0.996 | locus YDL035C, strain GPR1, hits give low values 1 | locus YDL040C, strain nat1, hits give low values 0.993 | locus YDL074C, strain BRE1, hits give low values 0.989 | locus YDL101C, strain DUN1, hits give low values 1 | locus YDL134C, strain PPH21, hits give low values 1 | locus YDL185W, strain tfp1, hits give low values 0.989 | locus YDL192W, strain arf1, hits give low values 0.991 | locus YDR001C, strain nth1, hits give low values 1.01 | locus YDR069C, strain doa4, hits give low values 1 | locus YDR101C, strain arx1, hits give low values 0.95 | locus YDR150W, strain NUM1, hits give low values 1.02 | locus YDR159W, strain sac3, hits give low values 0.936 | locus YDR162C, strain NBP2, hits give low values 1 | locus YDR195W, strain ref2 1.1 | locus YDR297W, strain sur2, hits give low values 0.975 | locus YDR334W, strain swr1, hits give low values 1.01 | locus YDR335W, strain msn5, hits give low values 0.953 | locus YDR502C, strain sam2, hits give low values 0.931 | locus YEL003W, strain gim4, hits give low values 1.01 | locus YEL037C, strain rad23, hits give low values 1 | locus YEL061C, strain CIN8 (second series), hits give low values 0.998 | locus YEL061C, strain CIN8, hits give low values 1.02 | locus YER015W, strain faa2, hits give low values 0.985 | locus YER016W, strain bim1, hits give low values 0.992 | locus YER110C, hits give low values 0.977 | locus YER111C, strain swi4, hits give low values 0.988 | locus YER155C, strain BEM2, hits give low values 0.999 | locus YER167W, strain BCK2, hits give low values 1 | locus YFR010W, strain ubp6, hits give low values 0.965 | locus YGL078C, strain dbp3, hits give low values 0.996 | locus YGL086W, strain mad1, hits give low values 0.946 | locus YGL167C, strain pmr1, hits give low values 1.01 | locus YGL173C, strain kem1, hits give low values 0.969 | locus YGL227W, strain vid30, hits give low values 1.02 | locus YGL240W, strain doc1, hits give low values 0.921 | locus YGL248W, strain PDE1, hits give low values 1 | locus YGR135W, strain pre9, hits give low values 0.904 | locus YHR013C, strain ard1, hits give low values 0.944 | locus YHR027C, strain rpn1, hits give low values 0.99 | locus YHR030C, strain SLT2, hits give low values 1.01 and 0.981 | locus YHR079C, strain IRE1 (second series), hits give low values 0.933 | locus YHR079C, strain IRE1, hits give low values 0.98 | locus YHR094C, strain hxt1, hits give low values 0.972 | locus YHR129C, strain ARP1, hits give low values 1.01 | locus YHR200W, strain rpn10, hits give low values 0.96 | locus YIL066C, strain RNR3, hits give low values 1.01 | locus YIL073C, strain SPO22, hits give low values 1.02 | locus YIL125W, strain kgd1, hits give low values 0.997 | locus YIR030C, strain dcg1, hits give low values 0.98 | locus YJL092W, strain hpr5, hits give low values 0.977 | locus YJL095W, strain BCK1 (second series), hits give low values 0.973 | locus YJL095W, strain BCK1, hits give low values 0.992 and 0.978 | locus YJL115W, strain asf1, hits give low values 1 | locus YJL129C, strain trk1, hits give low values 1.03 | locus YJL134W, strain LCB3, hits give low values 1.01 | locus YJL154C, strain vps35, hits give low values 1.01 | locus YJL164C, strain tpk1, hits give low values 0.972 | locus YJL166W, strain qcr8, hits give low values 0.979 | locus YJL168C, strain set2, hits give low values 0.971 | locus YJL187C, strain SWE1 (second series), hits give low values 1.01 | locus YJL187C, strain SWE1, hits give low values 0.994
active: locus YAL026C, strain drs2, hits give low values 0.767 | locus YDR137W, strain rgp1, hits give low values 1.23 [resistant] | locus YDR318W, strain mcm21, hits give low values 0.911 | locus YDR388W, hits give low values 0.922 | locus YDR392W, strain spt3, hits give low values 0.456 | locus YER155C, strain BEM2 (second series), hits give low values 0.681 | locus YGL253W, strain hxk2, hits give low values 0.889 | locus YGR252W, strain gcn5, hits give low values 0.711 | locus YHR142W, strain chs7, hits give low values 0.86
